According to ChEMBL document CHEMBL3988442, “University of Dundee, Small-Polar-MMV Screening Library” (2021):
For some of these results: Potency and affinity values are given separately.

Key:
Design in all cases: scale not given: direction of the effect not stated beside the values
[1] = molecular target: Protein translocase subunit SecA (Escherichia coli (strain K12)) (UniProt P10408); assay: Assay to Identify E. coli SecA ATPase Inhibitors; assay type: functional; conditions: 30 µM
[2] = molecular target: T1, Ubiquitin-activating enzyme e1, putative (Leishmania donovani (strain BPK282A1)) (UniProt E9BSI1); assay: Leishmania donovani Ubiquitin Activating Enzyme (LdE1); assay type: functional; conditions: 30 µM
T1 sequence (whole entry): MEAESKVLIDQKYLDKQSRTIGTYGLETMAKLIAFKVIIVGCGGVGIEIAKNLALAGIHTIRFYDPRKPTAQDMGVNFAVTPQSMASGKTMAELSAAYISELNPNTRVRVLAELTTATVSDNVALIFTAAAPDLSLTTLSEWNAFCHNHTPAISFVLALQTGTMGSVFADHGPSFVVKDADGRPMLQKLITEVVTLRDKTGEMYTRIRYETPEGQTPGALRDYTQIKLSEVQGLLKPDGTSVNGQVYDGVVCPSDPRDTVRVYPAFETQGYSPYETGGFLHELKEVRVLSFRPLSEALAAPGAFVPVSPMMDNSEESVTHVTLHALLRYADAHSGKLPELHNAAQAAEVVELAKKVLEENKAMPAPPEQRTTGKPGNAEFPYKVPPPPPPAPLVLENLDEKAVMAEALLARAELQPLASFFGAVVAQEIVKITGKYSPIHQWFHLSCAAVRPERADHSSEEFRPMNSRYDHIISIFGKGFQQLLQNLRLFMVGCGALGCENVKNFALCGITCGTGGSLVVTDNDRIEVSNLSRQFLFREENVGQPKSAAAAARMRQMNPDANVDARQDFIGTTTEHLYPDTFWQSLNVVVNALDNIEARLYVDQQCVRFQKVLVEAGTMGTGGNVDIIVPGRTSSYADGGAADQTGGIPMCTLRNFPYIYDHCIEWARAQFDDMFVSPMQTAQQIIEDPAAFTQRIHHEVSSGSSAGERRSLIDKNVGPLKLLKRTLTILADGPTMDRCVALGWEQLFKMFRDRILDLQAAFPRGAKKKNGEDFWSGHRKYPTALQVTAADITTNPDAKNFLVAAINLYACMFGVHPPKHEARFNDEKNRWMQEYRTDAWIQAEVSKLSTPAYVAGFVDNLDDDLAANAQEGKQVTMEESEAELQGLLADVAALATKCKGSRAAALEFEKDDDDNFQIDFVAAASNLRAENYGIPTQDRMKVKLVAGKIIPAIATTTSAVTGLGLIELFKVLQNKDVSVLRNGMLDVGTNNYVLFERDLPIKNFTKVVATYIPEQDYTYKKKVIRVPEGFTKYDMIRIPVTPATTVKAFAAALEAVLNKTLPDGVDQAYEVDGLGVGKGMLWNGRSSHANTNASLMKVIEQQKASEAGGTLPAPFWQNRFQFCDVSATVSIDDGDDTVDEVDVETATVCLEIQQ

[3] = molecular target: AMP-activated protein kinase, AMPK (Homo sapiens) (UniProt P54646+O43741+P54619+Q9UGJ0+Q9Y478+Q13131+Q9UGI9); assay: AMP-dependent Kinase enzyme assay. An in vitro enzyme assay that detects ADP turnover that is directly proportional to AMPK activity. This uses naive AMPK that is activated during the assay with MK-8722; assay type: functional; conditions: 30 µM
[4] = molecular target: Sialic acid-binding Ig-like lectin 9 (Homo sapiens) (UniProt Q9Y336); assay: Hs-Siglec9 ALPHAscreen SOP 20170721; conditions: 10 µM
Trypanosoma cruzi = assay: Trypanosoma cruzi phosphomannomutase and mannose-1-phosphate guanylyltransferase assay; assay type: functional; conditions: 10 µM
[5] = molecular target: T2, Arginase-2, mitochondrial (Homo sapiens) (UniProt P78540); assay: in vitro enzyme assay to detect the production of urea directly proportional to the activity of Arginase II; assay type: functional; conditions: 33.3 µM; note: in the data most compounds retested in dose-response had high values
T2 sequence (whole entry): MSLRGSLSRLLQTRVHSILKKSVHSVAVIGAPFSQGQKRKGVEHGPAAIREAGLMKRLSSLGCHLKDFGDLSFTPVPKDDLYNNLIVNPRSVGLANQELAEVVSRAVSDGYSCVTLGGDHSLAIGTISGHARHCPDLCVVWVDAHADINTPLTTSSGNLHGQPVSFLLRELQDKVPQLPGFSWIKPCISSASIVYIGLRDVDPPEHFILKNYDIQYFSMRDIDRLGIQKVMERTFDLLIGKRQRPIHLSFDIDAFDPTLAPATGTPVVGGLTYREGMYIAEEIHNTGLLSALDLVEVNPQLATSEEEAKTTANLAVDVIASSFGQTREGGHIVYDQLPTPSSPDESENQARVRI

[6] = molecular target: T3, Proteasome subunit beta (Trypanosoma cruzi) (UniProt O96673); assay: Trypanosoma cruzi proteasome chymotrypsin-like activity (TcProtChymo) assay.; note: in the data most compounds retested in dose-response had high values; assay type: functional; conditions: 9.37 µM
T3 sequence (whole entry): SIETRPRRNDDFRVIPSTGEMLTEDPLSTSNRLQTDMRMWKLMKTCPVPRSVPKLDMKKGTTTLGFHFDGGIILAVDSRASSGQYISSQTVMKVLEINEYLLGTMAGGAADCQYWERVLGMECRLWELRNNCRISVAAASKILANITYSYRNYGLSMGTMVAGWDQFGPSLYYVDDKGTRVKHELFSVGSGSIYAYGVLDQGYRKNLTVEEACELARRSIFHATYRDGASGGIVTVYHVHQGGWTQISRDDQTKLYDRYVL

Homo sapiens = organism: Homo sapiens; assay: To identify inhibition of the IFN signalling (Jak-Stat) pathway via expression of an eGFP reporter gene under the control of an IFN-stimulated response element (ISRE) containing MxA promoter.; assay type: functional; conditions: 30 µM
[7] = molecular target: T4, Tyrosyl-tRNA synthetase, putative (Trypanosoma cruzi (strain CL Brener)) (UniProt Q4DSP6); assay: Trypanosoma cruzi tyrosyl tRNA synthetase (TcYRS) _High Tyrosine SOP; assay type: functional; conditions: 30 µM; note: in the data most compounds retested in dose-response had high values
T4 sequence (whole entry): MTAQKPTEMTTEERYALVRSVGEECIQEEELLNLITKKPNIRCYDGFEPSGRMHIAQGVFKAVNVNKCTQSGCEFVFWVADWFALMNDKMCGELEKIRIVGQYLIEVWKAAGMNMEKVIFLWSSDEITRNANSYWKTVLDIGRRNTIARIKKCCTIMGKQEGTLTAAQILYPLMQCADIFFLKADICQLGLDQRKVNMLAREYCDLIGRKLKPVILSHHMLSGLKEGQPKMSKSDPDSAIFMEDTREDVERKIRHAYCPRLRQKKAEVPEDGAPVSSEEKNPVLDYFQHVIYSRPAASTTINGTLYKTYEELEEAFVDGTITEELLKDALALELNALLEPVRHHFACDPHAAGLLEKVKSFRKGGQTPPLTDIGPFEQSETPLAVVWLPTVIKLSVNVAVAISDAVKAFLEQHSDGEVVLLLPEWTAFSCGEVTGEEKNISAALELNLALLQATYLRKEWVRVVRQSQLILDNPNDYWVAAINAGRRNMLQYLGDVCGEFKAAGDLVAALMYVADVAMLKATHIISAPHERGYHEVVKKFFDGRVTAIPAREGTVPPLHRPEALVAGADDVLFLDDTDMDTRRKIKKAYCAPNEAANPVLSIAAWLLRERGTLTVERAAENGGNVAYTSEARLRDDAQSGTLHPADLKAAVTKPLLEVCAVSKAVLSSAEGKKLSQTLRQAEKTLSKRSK

[8] = molecular target: T4, Tyrosyl-tRNA synthetase, putative (Trypanosoma cruzi (strain CL Brener)); assay: Trypanosoma cruzi tyrosyl tRNA synthetase (TcYRS) SOP; assay type: functional; conditions: 30 µM
[9] = molecular target: Chromo domain-containing protein 1 (Saccharomyces cerevisiae (strain ATCC 204508 / S288c) (Baker's yeast)) (UniProt P32657); assay: ScCHD-1 Enzyme Inhibition Assay; assay type: functional; conditions: 30 µM; note: in the data most compounds retested in dose-response had high values
Chromo domain-containing protein 1 (Saccharomyces cerevisiae (strain ATCC 204508 / S288c) (Baker's yeast)), sequence (P32657 whole entry, the tested form may be a part): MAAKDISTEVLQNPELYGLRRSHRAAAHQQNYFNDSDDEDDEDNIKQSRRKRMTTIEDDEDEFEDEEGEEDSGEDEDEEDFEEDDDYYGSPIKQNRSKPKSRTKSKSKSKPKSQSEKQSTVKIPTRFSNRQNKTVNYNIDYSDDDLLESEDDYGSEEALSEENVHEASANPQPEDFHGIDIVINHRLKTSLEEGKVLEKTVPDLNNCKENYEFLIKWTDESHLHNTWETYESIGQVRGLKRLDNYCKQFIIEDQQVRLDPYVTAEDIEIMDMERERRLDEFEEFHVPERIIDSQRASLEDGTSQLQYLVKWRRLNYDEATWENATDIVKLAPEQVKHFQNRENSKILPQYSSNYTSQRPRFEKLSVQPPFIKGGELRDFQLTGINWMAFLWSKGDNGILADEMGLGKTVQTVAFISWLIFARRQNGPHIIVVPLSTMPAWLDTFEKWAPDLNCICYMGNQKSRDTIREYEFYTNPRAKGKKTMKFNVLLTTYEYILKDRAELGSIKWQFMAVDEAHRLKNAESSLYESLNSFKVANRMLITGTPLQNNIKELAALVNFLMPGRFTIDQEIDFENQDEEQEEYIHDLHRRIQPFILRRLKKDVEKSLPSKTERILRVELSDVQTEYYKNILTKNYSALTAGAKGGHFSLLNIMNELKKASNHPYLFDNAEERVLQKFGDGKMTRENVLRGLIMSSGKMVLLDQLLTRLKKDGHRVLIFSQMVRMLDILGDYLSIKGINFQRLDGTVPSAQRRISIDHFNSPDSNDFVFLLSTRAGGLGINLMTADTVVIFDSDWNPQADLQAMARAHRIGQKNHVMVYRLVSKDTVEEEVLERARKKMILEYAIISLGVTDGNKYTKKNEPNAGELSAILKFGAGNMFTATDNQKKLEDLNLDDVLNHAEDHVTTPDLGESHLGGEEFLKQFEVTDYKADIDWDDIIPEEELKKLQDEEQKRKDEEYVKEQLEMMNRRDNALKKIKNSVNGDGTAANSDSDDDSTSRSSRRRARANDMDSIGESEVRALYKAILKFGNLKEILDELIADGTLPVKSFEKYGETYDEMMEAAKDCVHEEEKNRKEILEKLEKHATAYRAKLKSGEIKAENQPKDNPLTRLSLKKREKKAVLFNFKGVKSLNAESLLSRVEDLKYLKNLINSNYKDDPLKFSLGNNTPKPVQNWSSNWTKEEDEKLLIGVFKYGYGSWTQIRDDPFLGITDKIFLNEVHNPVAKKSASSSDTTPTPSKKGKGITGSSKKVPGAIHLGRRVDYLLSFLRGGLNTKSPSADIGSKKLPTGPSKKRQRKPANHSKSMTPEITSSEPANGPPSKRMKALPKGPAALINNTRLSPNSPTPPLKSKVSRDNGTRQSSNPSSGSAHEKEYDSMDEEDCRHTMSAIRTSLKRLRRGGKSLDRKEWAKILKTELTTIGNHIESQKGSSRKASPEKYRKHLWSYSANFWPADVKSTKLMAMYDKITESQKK

Protein translocase subunit SecA (Escherichia coli (strain K12)), sequence (P10408 whole entry): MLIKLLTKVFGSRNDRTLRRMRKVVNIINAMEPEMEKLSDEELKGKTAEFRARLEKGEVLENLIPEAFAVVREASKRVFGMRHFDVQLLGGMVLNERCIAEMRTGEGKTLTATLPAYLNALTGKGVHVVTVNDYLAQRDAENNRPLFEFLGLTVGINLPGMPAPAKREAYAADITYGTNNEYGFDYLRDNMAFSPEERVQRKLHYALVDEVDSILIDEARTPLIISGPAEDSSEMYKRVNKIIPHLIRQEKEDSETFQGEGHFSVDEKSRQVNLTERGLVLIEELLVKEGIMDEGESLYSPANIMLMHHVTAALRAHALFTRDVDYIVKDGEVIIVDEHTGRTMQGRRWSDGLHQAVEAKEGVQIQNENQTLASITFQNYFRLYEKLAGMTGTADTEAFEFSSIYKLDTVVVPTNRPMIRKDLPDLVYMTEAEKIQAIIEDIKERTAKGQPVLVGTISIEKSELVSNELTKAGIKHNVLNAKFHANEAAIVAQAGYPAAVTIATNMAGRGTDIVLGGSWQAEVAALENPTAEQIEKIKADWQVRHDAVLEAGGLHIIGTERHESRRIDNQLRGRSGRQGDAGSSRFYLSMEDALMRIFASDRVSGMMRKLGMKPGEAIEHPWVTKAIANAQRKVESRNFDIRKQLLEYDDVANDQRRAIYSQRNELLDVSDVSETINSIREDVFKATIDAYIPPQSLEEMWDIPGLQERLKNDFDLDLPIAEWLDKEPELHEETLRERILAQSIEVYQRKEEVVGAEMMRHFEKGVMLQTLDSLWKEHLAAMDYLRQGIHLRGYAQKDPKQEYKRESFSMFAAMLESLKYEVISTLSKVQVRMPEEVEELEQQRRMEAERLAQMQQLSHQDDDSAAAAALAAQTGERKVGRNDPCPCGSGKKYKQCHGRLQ
Sialic acid-binding Ig-like lectin 9 (Homo sapiens), sequence (Q9Y336 whole entry): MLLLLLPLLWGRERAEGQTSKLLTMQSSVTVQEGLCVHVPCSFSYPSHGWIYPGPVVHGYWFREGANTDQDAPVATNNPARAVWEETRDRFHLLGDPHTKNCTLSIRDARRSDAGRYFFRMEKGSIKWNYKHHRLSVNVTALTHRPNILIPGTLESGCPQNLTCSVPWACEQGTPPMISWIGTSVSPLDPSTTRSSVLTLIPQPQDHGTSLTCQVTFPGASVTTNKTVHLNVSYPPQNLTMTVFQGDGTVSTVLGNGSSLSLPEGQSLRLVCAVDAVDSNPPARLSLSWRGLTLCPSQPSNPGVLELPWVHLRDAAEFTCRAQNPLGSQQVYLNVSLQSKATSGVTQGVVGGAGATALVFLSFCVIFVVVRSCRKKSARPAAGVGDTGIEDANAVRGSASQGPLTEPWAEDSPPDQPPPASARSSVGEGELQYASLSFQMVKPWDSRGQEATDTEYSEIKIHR

Compound	Percent Effect [1]	Percent Effect [2]	Percent Effect [3]	Percent Effect [4]	Percent Effect (Trypanosoma cruzi)	Percent Effect [5]	Percent Effect [6]	Percent Effect (Homo sapiens)	Percent Effect [7]	Percent Effect [8]	Percent Effect [9]
CN(Cc1cncnc1)Cc1cn2c(n1)CN(C1CCOC1)CC2 (stereo not given)	-2.37%	5.33%	-0.62%	5.52%	-2.51%	-21.7%	8.38%	8.32%	5.21%	12.5%	-5.82%
COC(=O)CCNC(=O)c1ccoc1CN1c2ccccc2CC1C (stereo not given)	-4.57%	0%	6.85%	8.39%	1.98%	-18.4%	19.9%	9.3%	6.25%	3.7%	-2.6%
CC(=O)N1CCNCC1c1cccc(C(=O)N(C)C)c1 (stereo not given)	-0.644%	-6.76%	10.3%	-0.354%	-4.94%	4.41%	-3.43%	4.59%	1.07%	1.3%	0.199%
Cc1cnc2n1CCN(C)C21CCN(C(=O)CC(C)C)CC1	-2.76%	8%	2.31%	1.76%	-5.21%	-26.3%	8.38%	-3.36%	-1.04%	15%	-7.37%
O=C(c1coc(COc2cccc(F)c2)n1)N1CC[C@H](O)[C@@H](O)C1	-4.21%	2.7%	0.202%	8.13%	1.93%	3.33%	10.2%	7.51%	5.82%	9.76%	-4.67%
Cc1nc(C2(O)CCCNCC2)sc1CCOc1ccc(Cl)cc1 (stereo not given)	-4.62%	6.76%	17.1%	1.33%	-3.56%	-2.09%	6.4%	33.8%	4.3%	11.7%	-12.8%
CO[C@H]1CCN(C(=O)Cc2ccccn2)[C@H]1Cc1ccncc1	-0.476%	16%	1.42%	-1.93%	-4.53%	-2.56%	8.02%	7.43%	3.19%	11.5%	-2.72%
N#Cc1ccnc(N2CCN(C(=O)Cc3ccc4c(c3)CCO4)CC2)c1	-5.74%	21.1%	-3.75%	4.19%	5.83%	0%	13.4%	1.61%	2.45%	19.5%	-11.9%
COc1ccc(COCC(O)CNC(=O)c2cc(C)cc(C)c2)cc1 (stereo not given)	-3.84%	13.9%	0.387%	-0.514%	0.718%	-4.09%	9.95%	9.63%	4.17%	17.7%	-15.9%
c1cnc(NCc2cncc3c2CCN(Cc2cccs2)C3)nc1	-0.336%	10.7%	8.51%	-0.683%	-7.28%	2.1%	9.43%	12.1%	3.19%	8.97%	-5.11%
CCC(=O)N1CCC(Cc2ccccc2-c2ccccc2)(C(N)=O)C1 (stereo not given)	-3.32%	13.3%	10.4%	-2.64%	3.94%	7.69%	8.37%	16.6%	1.06%	16.7%	-4.71%
Cc1cc(C2CCCN(C(=O)c3cnccn3)C2)ccn1 (stereo not given)	2.59%	6.76%	5.06%	0.392%	-5.93%	0.232%	8.27%	12.6%	2.15%	3.9%	6.76%
CN1CCc2c(C#N)c(NCc3ccco3)n3cnnc3c2C1	-7.61%	15.8%	0.706%	6.25%	1.07%	0%	14.5%	-6.85%	4.25%	15.6%	-17.9%
Cc1cccc(CCC(=O)N2CCOCC2c2c(C)n[nH]c2C)c1 (stereo not given)	-3.35%	-5.48%	-2.62%	6.45%	-3.33%	-2.73%	-2.84%	9.04%	-3.23%	-7.5%	-2.99%
c1ccc(CN2CCc3ncnc(-c4ccsc4)c3CC2)nc1	-4.91%	0%	2.79%	8.34%	-2.83%	5.41%	22.7%	-21%	2.16%	7.69%	3.65%
Cc1nc(N2CCN(C(=O)C(C)(C)C)CC2)cc(-n2cnc(C)c2C)n1	-3.24%	10.4%	2.15%	6.33%	6.2%	-44.1%	22.3%	4.66%	3.23%	8.64%	-4.66%
CN(Cc1cnn(-c2ccccc2)n1)CC1CCCN1c1cccnn1 (stereo not given)	-3.33%	-36.8%	3.24%	7.96%	5.7%	0.36%	-3.98%	8.95%	8.37%	13.6%	1.47%
O=C1[C@H]2CN(c3ncccn3)C[C@H]2CN1Cc1ccncc1	-4.5%	-2.7%	1.46%	-4.76%	-2.34%	-0.417%	3.97%	-1.92%	3.96%	-3.66%	-3.35%
Cc1csc([C@@H]2C[C@@H]3CCN(Cc4cnn(C)c4)C[C@H]3O2)n1	-5.44%	2.6%	-0.433%	1.83%	-0.0983%	-5.52%	3.33%	-23.4%	1.07%	1.24%	-4%
CC(C)c1n[nH]c(C2CN(C(=O)c3csnn3)CCO2)n1 (stereo not given)	-2.56%	-7.89%	-6.16%	6.92%	4.58%	1.08%	0.592%	-2.95%	3.45%	6.17%	-3.21%
